This is part of a sample that, as a whole, favours compounds with a hit. Of some 83,000 tested, about 20% had one in any assay.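 Activity criterion: percent growth below 10, measured after cells in 96-well plates were exposed to a single compound concentration for 48 hours.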 Unmarked numbers belong to inactive results. Activity calls are given as the source filed them.
Assays:
Test in all cases: NCI-60 one-dose screen, 48 h (100 = growth as untreated, 0 = no growth, -100 = all killed)
Conditions in all cases: 10 µM unless noted
DU-145 prostate = test system: DU-145 prostate
K-562 leukemia = test system: K-562 leukemia
MALME-3M melanoma = test system: MALME-3M melanoma
MDA-MB-231 breast = test system: MDA-MB-231 breast
RXF 393 renal = test system: RXF 393 renal
SF-268 CNS = test system: SF-268 CNS
SF-295 CNS = test system: SF-295 CNS
SF-539 CNS = test system: SF-539 CNS
UACC-257 melanoma = test system: UACC-257 melanoma
M14 melanoma = test system: M14 melanoma
HCT-15 colon = test system: HCT-15 colon
HT29 colon = test system: HT29 colon
SNB-75 CNS = test system: SNB-75 CNS
SNB-19 CNS = test system: SNB-19 CNS
U251 CNS = test system: U251 CNS
PC-3 prostate = test system: PC-3 prostate
SK-MEL-5 melanoma = test system: SK-MEL-5 melanoma
UACC-62 melanoma = test system: UACC-62 melanoma
LOX IMVI melanoma = test system: LOX IMVI melanoma
SK-MEL-28 melanoma = test system: SK-MEL-28 melanoma

CCn1cc(CNc2ccc(C(=O)Nc3cc4cc(OC)c(OC)cc4c(C)n3)cc2)cn1 was tested, and the growth (DU-145 prostate) was 67.2%, the growth (K-562 leukemia) was 30.8% and the growth (MALME-3M melanoma) was 54.6%. It also gave a growth (MDA-MB-231 breast) of 79.6%, a growth (RXF 393 renal) of 80.4% and a growth (SF-268 CNS) of 60.6%. For the same compound, the growth (SF-295 CNS) was 60.4%, the growth (SF-539 CNS) was 70.5% and the growth (UACC-257 melanoma) was 56.2%. It also gave a growth (M14 melanoma) of 48.8%, a growth (HCT-15 colon) of 26.3% and a growth (HT29 colon) of 56.6%. It also gave a growth (SNB-75 CNS) of 65.2%, a growth (SNB-19 CNS) of 84.1% and a growth (U251 CNS) of 65.2%. The growth (PC-3 prostate) was 15.3%, the growth (SK-MEL-5 melanoma) was 10.3% and the growth (UACC-62 melanoma) was 33.5%. For the same compound, the growth (LOX IMVI melanoma) was 46.1% and the growth (SK-MEL-28 melanoma) was 70.5%.

With C#CC#CC#CC#CC#CC#CC#CC#CC[C@@H]1OC[C@@H](COC(=O)O[C@@H](C(=O)O[C@H]2C[C@@]3(O)[C@@H](OC(=O)c4ccccc4)[C@@H]4[C@]5(OC(C)=O)CO[C@@H]5C[C@H](O)[C@@]4(C)C(=O)[C@H](OC(C)=O)C(=C2C)C3(C)C)[C@@H](NC(=O)c2ccccc2)c2ccccc2)O1 the growth (DU-145 prostate) was 102%, the growth (K-562 leukemia) was 7.18% (active) and the growth (MALME-3M melanoma) was 37.4%. The growth (MDA-MB-231 breast) was 5.64% (active), the growth (RXF 393 renal) was -12.3% (active) and the growth (SF-268 CNS) was 94.5%. For the same compound, the growth (SF-295 CNS) was 0.0837% (active), the growth (SF-539 CNS) was -8.27% (active) and the growth (UACC-257 melanoma) was 95.5%. For the same compound, the growth (M14 melanoma) was -6.06% (active), the growth (HCT-15 colon) was 11% and the growth (HT29 colon) was 101%. The growth (SNB-75 CNS) was 90.1%, the growth (SNB-19 CNS) was 14.9% and the growth (U251 CNS) was 96.3%. The growth (PC-3 prostate) was 11.1%, the growth (SK-MEL-5 melanoma) was 22.1% and the growth (UACC-62 melanoma) was 25.2%. It also gave a growth (LOX IMVI melanoma) of 22.2% and a growth (SK-MEL-28 melanoma) of 55.4%.

In the case of O=C1/C(=C/c2ccc(O)c(O)c2)COc2ccc(-c3ccccc3)cc21, the growth (DU-145 prostate) is reported as 26.5%, the growth (K-562 leukemia) is reported as 15.3% and the growth (MALME-3M melanoma) is reported as 41.2%. The growth (MDA-MB-231 breast) was 12.9%, the growth (RXF 393 renal) was 16.5% and the growth (SF-268 CNS) was 49.4%. The growth (SF-295 CNS) was 42.5%, the growth (SF-539 CNS) was 9.83% (active) and the growth (UACC-257 melanoma) was 30.4%. The growth (M14 melanoma) was 45.9%, the growth (HCT-15 colon) was -31.2% (active) and the growth (HT29 colon) was 15%. It also gave a growth (SNB-75 CNS) of 21.1%, a growth (SNB-19 CNS) of 56.2% and a growth (U251 CNS) of 22.3%. The growth (PC-3 prostate) was 19.9%, the growth (SK-MEL-5 melanoma) was 23.2% and the growth (UACC-62 melanoma) was -13.6% (active). The growth (LOX IMVI melanoma) was 4.79% (active) and the growth (SK-MEL-28 melanoma) was -11.5% (active).

With C=CC(=O)Nc1ccc(Oc2nccc(Nc3nnc(-c4ccc(C)cc4)s3)n2)cc1 the growth (DU-145 prostate) was 78.5%, the growth (K-562 leukemia) was 29.4% and the growth (MALME-3M melanoma) was 52.6%. The growth (MDA-MB-231 breast) was 88.4%, the growth (RXF 393 renal) was 88% and the growth (SF-268 CNS) was 77.6%. For the same compound, the growth (SF-295 CNS) was 56.9%, the growth (SF-539 CNS) was 83.3% and the growth (UACC-257 melanoma) was 86.5%. For the same compound, the growth (M14 melanoma) was 57.5%, the growth (HCT-15 colon) was 71.5% and the growth (HT29 colon) was 103%. For the same compound, the growth (SNB-75 CNS) was 61%, the growth (SNB-19 CNS) was 62.7% and the growth (U251 CNS) was 83%. For the same compound, the growth (PC-3 prostate) was 52.8%, the growth (SK-MEL-5 melanoma) was 46% and the growth (UACC-62 melanoma) was 44%. For the same compound, the growth (LOX IMVI melanoma) was 60.2% and the growth (SK-MEL-28 melanoma) was 73.9%.

For C=C(CNCCc1ccc(O)cc1)[C@@H]1CC[C@]2(CO)CC[C@]3(C)[C@H](CC[C@@H]4[C@@]5(C)CCC(=O)C(C)(C)[C@@H]5CC[C@]43C)[C@@H]12, the growth (DU-145 prostate) was 43.2%, the growth (K-562 leukemia) was -26.3% (active) and the growth (MALME-3M melanoma) was -57.3% (active). For the same compound, the growth (MDA-MB-231 breast) was 1.97% (active), the growth (RXF 393 renal) was 26% and the growth (SF-268 CNS) was 45.9%. For the same compound, the growth (SF-295 CNS) was 84.2%, the growth (SF-539 CNS) was 78.8% and the growth (UACC-257 melanoma) was -12.8% (active). For the same compound, the growth (M14 melanoma) was -76.3% (active), the growth (HCT-15 colon) was 6.17% (active) and the growth (HT29 colon) was -42.5% (active). For the same compound, the growth (SNB-75 CNS) was 91.2%, the growth (SNB-19 CNS) was 49% and the growth (U251 CNS) was -63.9% (active). For the same compound, the growth (PC-3 prostate) was 14.6%, the growth (SK-MEL-5 melanoma) was -4.88% (active) and the growth (UACC-62 melanoma) was -29.5% (active). The growth (LOX IMVI melanoma) was -89.7% (active) and the growth (SK-MEL-28 melanoma) was -10.8% (active).

CN1CCN(c2ccc(NC(=O)c3cncnc3Nc3ccc(OCc4cccc(F)c4)c(Cl)c3)cc2)CC1 was tested, and the growth (DU-145 prostate) was 80.3%, the growth (K-562 leukemia) was 1.91% (active) and the growth (MALME-3M melanoma) was 78.4%. The growth (MDA-MB-231 breast) was -13.3% (active), the growth (RXF 393 renal) was 55.5% and the growth (SF-268 CNS) was 78.7%. The growth (SF-295 CNS) was 99.8%, the growth (SF-539 CNS) was 43.3% and the growth (UACC-257 melanoma) was 90.5%. For the same compound, the growth (M14 melanoma) was -15.5% (active), the growth (HCT-15 colon) was -39.6% (active) and the growth (HT29 colon) was -55.3% (active). It also gave a growth (SNB-75 CNS) of 68.3%, a growth (SNB-19 CNS) of 84.1% and a growth (U251 CNS) of 47%. The growth (PC-3 prostate) was 68.1%, the growth (SK-MEL-5 melanoma) was 87.8% and the growth (UACC-62 melanoma) was 48%. The growth (LOX IMVI melanoma) was 29.7% and the growth (SK-MEL-28 melanoma) was 81.1%.

In the case of O=C(N/N=C\c1ccccc1S(=O)(=O)O)N/N=C/c1ccccc1S(=O)(=O)O, the growth (DU-145 prostate) is reported as 106%, the growth (K-562 leukemia) is reported as 97.9% and the growth (MALME-3M melanoma) is reported as 105%. It also gave a growth (MDA-MB-231 breast) of 102%, a growth (RXF 393 renal) of 112% and a growth (SF-268 CNS) of 102%. It also gave a growth (SF-295 CNS) of 101%, a growth (SF-539 CNS) of 111% and a growth (UACC-257 melanoma) of 93.2%. The growth (M14 melanoma) was 102%, the growth (HCT-15 colon) was 104% and the growth (HT29 colon) was 105%. The growth (SNB-75 CNS) was 95.5%, the growth (SNB-19 CNS) was 99.8% and the growth (U251 CNS) was 99.9%. For the same compound, the growth (PC-3 prostate) was 96.3%, the growth (SK-MEL-5 melanoma) was 106% and the growth (UACC-62 melanoma) was 98.1%. It also gave a growth (LOX IMVI melanoma) of 102% and a growth (SK-MEL-28 melanoma) of 101%.

From PubChem BioAssay (NCI)
